In the antibiotic and cytotoxicity screens of Wong et al. (2023) one finds cytotoxicity call data, which are given here for 40 compounds.

Each structure is given as a SMILES string. In all, about 39,000 compounds went through this assay and about 1,500 (3.8%) were called active. The full list was thinned out, with actives kept by preference.

The subject of this test is HSkMC (human skeletal muscle cells). Put plainly: cytotoxicity call (relative viability < 0.9). As to conditions: 10 µM.
On to `C[C@H](CO)N1C[C@H](C)[C@H](CN(C)Cc2ccc(-c3ccccc3)cc2)Oc2ccc(NC(=O)Nc3ccc(F)cc3)cc2C1=O`, for which the cytotoxicity call was “inactive”.

Consider `CCN(CC)CCNC(=O)c1c(C)[nH]c(/C=C2/C(=O)Nc3ccc(-c4csc(-c5ccccc5)n4)cc32)c1C`, for which the cytotoxicity call is “active”.

As for `OC[C@@H]1CC[C@@H]2O[C@H](CCc3ccc(C#CCc4ccccc4)cc3)[C@H](n3cc(-c4ccccc4)nn3)C[C@@H]2O1`, the cytotoxicity call was “inactive”.

Take `COc1ccc2c3c([nH]c2c1)[C@@H](CO)N(C[C@]13CN(CCc2ccccc2)C1)C(=O)CN1CCOCC1`: the cytotoxicity call was “inactive”.

Take `COc1ccccc1CN(C)C[C@H]1OCc2ccccc2-c2c(n(C)c3ccccc23)C(=O)N([C@@H](C)CO)C[C@H]1C`: the cytotoxicity call was “inactive”.

As to `O=C(O)CCNC(=O)c1cncc(O)c1`, the cytotoxicity call is “inactive”.

Consider `C[C@H]1CN([C@@H](C)CO)C(=O)Cc2cc(NC(=O)Nc3ccc(C(F)(F)F)cc3)ccc2O[C@H]1CN(C)C(=O)Nc1ccccc1`, for which the cytotoxicity call was “active”.

On to `COC1=C(OC)C(=O)C(CC=C(C)CCC=C(C)CCC=C(C)CCC=C(C)CCC=C(C)CCC=C(C)CCC=C(C)CCC=C(C)CCC=C(C)CCC=C(C)C)=C(C)C1=O`, for which the cytotoxicity call is “inactive”.

As for `Nc1cnc2ncc(N)cc2c1`, the cytotoxicity call was “inactive”.

Turning to `C[C@H](CO)N1C[C@H](C)[C@H](CN(C)S(=O)(=O)c2cccs2)Oc2c(NS(=O)(=O)c3ccccc3)cccc2C1=O`, the cytotoxicity call was “inactive”.

Regarding `CCS(=O)(=O)N1CC[C@@H]2CO[C@H](CN3CCN(C)CC3)[C@@H]2C1`, the cytotoxicity call is “inactive”.

In the case of `Cc1ccc2sc(N(CCCN(C)C)C(=O)c3ccc(S(=O)(=O)N(C)C4CCCCC4)cc3)nc2c1C`, the cytotoxicity call was “active”.

Consider `COc1cc(CO)c(CC(=O)NN)cc1OC`, for which the cytotoxicity call was “inactive”.

As to `C[C@H](CO)N1C[C@H](C)[C@H](CN(C)S(=O)(=O)c2cn(C)cn2)Oc2ccc(NC(=O)CCCCCC(=O)Nc3ccccc3N)cc2C1=O`, the cytotoxicity call is “inactive”.

On to `COc1ccc(S(=O)(=O)N(C)C[C@@H]2Oc3c(NS(=O)(=O)c4cn(C)cn4)cccc3C(=O)N([C@@H](C)CO)C[C@@H]2C)cc1`, for which the cytotoxicity call was “inactive”.

Take `O=C(c1ccc(Cl)cc1)n1c2ccccc2c2ccccc21`: the cytotoxicity call is “inactive”.

Regarding `Cc1noc(C)c1S(=O)(=O)N(C)C[C@H]1OCCCC[C@@H](C)Oc2ccc(NC(=O)Nc3ccccc3)cc2C(=O)N([C@H](C)CO)C[C@@H]1C`, the cytotoxicity call is “inactive”.

In the case of `Cc1noc(C)c1S(=O)(=O)Nc1ccc2c(c1)C(=O)N([C@H](C)CO)C[C@H](C)[C@@H](CN(C)C(=O)Nc1ccc(F)cc1)OCCCC[C@H](C)O2`, the cytotoxicity call was “inactive”.

With `C[C@@H]1CCCCO[C@H](CN(C)Cc2ccccc2)[C@H](C)CN([C@@H](C)CO)C(=O)c2cc(NC(=O)c3ccccc3)ccc2O1`, the cytotoxicity call was “inactive”.

In the case of `COC1=C2C[C@H](C)C[C@H](OC)[C@@H](O)[C@H](C)/C=C(\C)[C@H](OC(N)=O)[C@H](OC)/C=C/C=C(\C)C(=O)NC(=CC1=O)C2=O`, the cytotoxicity call was “inactive”.

Consider `COc1ccc(S(=O)(=O)Nc2ccc3c(c2)C(=O)N([C@H](C)CO)C[C@H](C)[C@H](CN(C)Cc2ccc(Oc4ccccc4)cc2)O3)cc1`, for which the cytotoxicity call was “inactive”.

For the compound `C[C@@H]1CCCCO[C@H](CN(C)C(=O)Nc2ccc(F)cc2)[C@@H](C)CN([C@H](C)CO)C(=O)c2cc(NC(=O)Nc3ccc4c(c3)OCO4)ccc2O1`, the cytotoxicity call is “inactive”.

On to `COc1ccc(NC(=O)Nc2ccc3c(c2)C(=O)N([C@@H](C)CO)C[C@@H](C)[C@H](CN(C)S(=O)(=O)c2ccc(F)cc2)OCCCC[C@@H](C)O3)cc1`, for which the cytotoxicity call is “inactive”.

On to `CN(C)Cc1cn(CC[C@@H]2CC[C@H](N)[C@H](CO)O2)nn1`, for which the cytotoxicity call is “inactive”.

As to `C=CCC[C@H](Cc1ccc(F)cc1)C(=O)O[C@H](CNC(=O)[C@@H](CC=C)CC(=O)N[C@H](CO)Cc1ccccc1)c1ccccc1`, the cytotoxicity call was “active”.

Turning to `Cc1ccc(S(=O)(=O)Nc2ccc3c(c2)C(=O)N([C@H](C)CO)C[C@H](C)[C@H](CN(C)Cc2ccc(C(F)(F)F)cc2)OCCCC[C@H](C)O3)cc1`, the cytotoxicity call was “active”.

`C[N+](C)(C)CCCC[C@@H]1NC(=O)[C@@H]2C[C@H](C(=O)NCc3ccc(F)cc3)[C@H](c3cccc(OCCO)c3)N2C1=O`: the cytotoxicity call was “inactive”.

With `C[C@@H]1CCCCO[C@H](CN(C)C(=O)c2ccccc2)[C@@H](C)CN([C@@H](C)CO)C(=O)c2cc(NC(=O)c3ccccc3)ccc2O1`, the cytotoxicity call was “inactive”.

For `Cc1noc(C)c1NC(=O)N(C)C[C@H]1Oc2ccc(NS(=O)(=O)c3cn(C)cn3)cc2CC(=O)N([C@H](C)CO)C[C@H]1C`, the cytotoxicity call was “inactive”.

Consider `CNC(=O)c1ccccc1N`, for which the cytotoxicity call was “inactive”.

`C[C@H](CO)N1C[C@H](C)[C@H](CN(C)C(=O)NC2CCCCC2)Oc2ccc(NS(=O)(=O)c3cn(C)cn3)cc2C1=O`: the cytotoxicity call is “inactive”.

As to `C[C@H]1CN([C@@H](C)CO)C(=O)c2cc(NC(=O)CCCN(C)C)ccc2O[C@@H]1CN(C)Cc1ccc(Oc2ccccc2)cc1`, the cytotoxicity call is “inactive”.

With `COc1ccc(NC(=O)N(C)C[C@H]2Oc3c(NC(=O)C4CCOCC4)cccc3C(=O)N([C@H](C)CO)C[C@H]2C)cc1`, the cytotoxicity call was “inactive”.

In the case of `CCNC(=O)C[C@H]1C=C[C@@H](NC(=O)C2CC2)[C@H](CO)O1`, the cytotoxicity call was “inactive”.

With `CC[C@@H](C)[C@H]1O[C@@]2(CC[C@@H]1C)C[C@H]1C[C@@H](CC=C(C)[C@@H](O[C@H]3C[C@@H](OC)[C@@H](O[C@H]4C[C@@H](OC)[C@@H](O)[C@@H](C)O4)[C@@H](C)O3)[C@@H](C)C=CC=C3CO[C@H]4[C@@H](O)C(C)=C[C@@H](C(=O)O1)[C@]34O)O2.CO[C@H]1C[C@@H](O[C@@H]2[C@@H](OC)C[C@@H](O[C@@H]3C(C)=CC[C@@H]4C[C@@H](C[C@@]5(CC[C@@H](C)[C@H](C(C)C)O5)O4)OC(=O)[C@@H]4C=C(C)[C@H](O)[C@@H]5OCC(=CC=C[C@@H]3C)[C@@]45O)O[C@@H]2C)O[C@@H](C)[C@@H]1O`, the cytotoxicity call was “active”.

With `C=C(CO)C(=O)O[C@@H]1[C@H]2C(=C)C(=O)O[C@@H]2[C@H]2O[C@]2(C)CC/C=C(/C(=O)OC)[C@H]1OC(C)=O`, the cytotoxicity call is “active”.

Turning to `CO[C@H]1CN(C)C(=O)c2cc(NC(=O)Nc3ccc(Cl)cc3)ccc2OC[C@@H](C)N(C(=O)Nc2c(C)noc2C)C[C@H]1C`, the cytotoxicity call is “inactive”.

Consider `C[C@@H]1CN([C@@H](C)CO)C(=O)Cc2cc(NC(=O)Nc3ccc(C(F)(F)F)cc3)ccc2O[C@@H]1CN(C)Cc1ccc(Cl)c(Cl)c1`, for which the cytotoxicity call was “active”.

As for `Cc1noc(C)c1NC(=O)N(C)C[C@@H]1Oc2ncc(C#Cc3ccccc3)cc2C(=O)N([C@H](C)CO)C[C@@H]1C`, the cytotoxicity call is “inactive”.

With `CN(C)CCOc1ccc(C(=C(CCCl)c2ccccc2)c2ccccc2)cc1.O=C(O)CC(O)(CC(=O)O)C(=O)O`, the cytotoxicity call is “active”.
